Measurements: PubChem BioAssay (NCATS)
Records with an inconclusive call do not appear. Activity calls are given as the source filed them. The call rests on the fitted dose curve; in most records, active means well fitted curve in the direction sought with a large enough effect; inconclusive means small, poorly fitted or top-dose-only effect, or another doubt; inactive means no such curve, though single readings can be large; an effect the other way counts as inactive or inconclusive.

Tests used:
[1] = target: Furin (Homo sapiens) (UniProt P09958); test: Furin counterscreen qHTS for Zika virus inhibitors (AID 1347149); further: nearly all actives have a fitted effect of over 70% in size; further: potency means the concentration at half of the fitted maximal effect
Procedure, shortened: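 Fluorogenic cleavage of BOC-RVRR-AMC (2 microM final, Km ~15 µM) was monitored (ex 340, em 450 nm) at 37C after 15 min RT preincubation of 5 nM furin with compounds in HEPES pH 7.0 buffer with CaCl2 and Triton X-100. Percent inhibition was fitted to a 4-parameter Hill curve.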

[2] = test system: Zika virus NS2B-NS3 protease (linked construct); test: Confirmatory screen NINDS AMC qHTS for Zika virus inhibitors (AID 1347152); further: potency means the concentration at half of the fitted maximal effect; nearly all actives have a fitted effect of over 70% in size
Procedure, shortened: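 Purified NS2B-NS3 protease with NS2B hydrophilic domain linked to NS3 protease domain by flexible linker, 1 nM final in 10 mM Tris-HCl pH 8.0, 0.01% Tween 20. Compounds preincubated 15 min, room temperature; Bz-Nle-KRR-AMC 10 microM (Km 18.3 µM); 15-min fluorescence change, 4-parameter Hill fit.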

[3] = test system: Zika virus NS2B-NS3 protease (unlinked complex); test: Confirmatory screen GU AMC qHTS for Zika virus inhibitors (AID 1347153);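 further: enzyme at 25 nM with substrate at 10 µM below its Km of 18.3 µM; potency means the concentration at half of the fitted maximal effect; nearly all actives have a fitted effect of over 70% in size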
Procedure, shortened: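 Unlinked NS2B-NS3 complex (25 nM) in 10 mM Tris-HCl pH 8.0, 0.01% Tween 20 preincubated 15 min with compound, then 10 microM Bz-Nle-KRR-AMC (Km 18.3 µM). Fluorescence change over 15 min, normalized, Hill-fitted.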

[4] = test system: Zika virus NS2B-NS3 protease; test: Primary screen GU AMC qHTS for Zika virus inhibitors (AID 1347154); further: nearly all actives have a fitted effect of over 70% in size; further: potency means the concentration at half of the fitted maximal effect
Procedure, shortened: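 Unlinked Zika NS2B hydrophilic domain/NS3 protease domain noncovalent complex (25 nM final) in 10 mM Tris-HCl pH 8.0, 0.01% Tween 20, with AMC peptide substrate. Fluorescence (ex 340, em 450 nm) change over 15 min, room temperature; percent inhibition fitted to 4-parameter Hill equation.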

[5] = ZIKV-mCherry secondary qHTS for Zika virus inhibitors (AID 1347158); further: top concentration of the series differs between compounds
Procedure, shortened: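 After overnight seeding at 37 °C, Vero cells receive compound and then ZIKV-mCherry (MOI 1). Following 48-72 h infection, cells are fixed, counterstained with Hoechst, and imaged; percent infected cells is derived from an mCherry intensity cut-off of 450 RFU.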

[6] = Confirmatory screen NINDS Rhodamine qHTS for Zika virus inhibitors (AID 1347161); further: potency means the concentration at half of the fitted maximal effect; nearly all actives have a fitted effect of over 60% in size
Procedure, shortened: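 Single-chain NS2B-NS3 protease, 25 nM, pH 8.0; compounds preincubated 15 min. Activity: Rhodamine110 release from 1.5 microM substrate over 15 min, room temperature, data fitted to 4-parameter Hill.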

[7] = test system: Zika virus NS2B-NS3 protease (linked); test: 384 well plate NINDS AMC confirmatory qHTS for Zika virus inhibitors (AID 1347163); further: potency means the concentration at half of the fitted maximal effect; nearly all actives have a fitted effect of over 50% in size
Procedure, shortened: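 Linked protease 5/30/60 nM final; cpds up to 1 mM final, ~15 min preinc. Substrate Ac-VKTGKR-AMC 30 microM final. RT, dark, 25 min; FI ex 355/em 460; normalized to no-enzyme/no-inhibitor ctrls.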

[8] = test system: Zika virus NS2B-NS3 protease (linked construct); test: 384 well plate NINDS Rhodamine confirmatory qHTS for Zika virus inhibitors (AID 1347164);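 further: fluorescence from protease cleavage of Ac-LKRR-rhodamine 110 substrate; potency means the concentration at half of the fitted maximal effect; nearly all actives have a fitted effect of over 65% in size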
Procedure, shortened: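 Linked protease at a final 5 nM, 30 nM or 60 nM was preincubated ~15 min with compounds, then given 10 microM Ac-LKRR-Rhodamine 110. Fluorescence (ex 485/em 538 nm) after 25 min in the dark at room temperature.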

[9] = qHTS of pediatric cancer cell lines to identify multiple opportunities for drug repurposing: Confirmatory screen for Rh41 cells (AID 1347123);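 further: 48 h compound exposure; nearly all actives have a fitted effect of over 60% in size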; further: potency means the concentration at half of the fitted maximal effect
Procedure, shortened: (§1)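 Cells (500-1,000/well) in growth media were settled 5 h at 37 degrees C, then given compounds for 48 h. Viability was read as CellTiter-Glo luminescence. Primary runs used MIPE at 11 points (0.78 nM-46 µM) and NPC at 8 points (0.59 nM-46 µM); follow-ups used 11 points.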

[10] = qHTS of pediatric cancer cell lines to identify multiple opportunities for drug repurposing: Confirmatory screen for Rh18 cells (AID 1347125); further: nearly all actives have a fitted effect of over 55% in size; further: potency means the concentration at half of the fitted maximal effect
Procedure, shortened: as §1

[11] = qHTS of pediatric cancer cell lines to identify multiple opportunities for drug repurposing: Confirmatory screen for Rh30 cells (AID 1347126); further: nearly all actives have a fitted effect of over 55% in size; further: potency means the concentration at half of the fitted maximal effect
Procedure, shortened: as §1

[12] = qHTS of pediatric cancer cell lines to identify multiple opportunities for drug repurposing: Confirmatory screen for Saos-2 cells (AID 1347127); further: nearly all actives have a fitted effect of over 60% in size; further: potency means the concentration at half of the fitted maximal effect
Procedure, shortened: as §1

[13] = qHTS of pediatric cancer cell lines to identify multiple opportunities for drug repurposing: Confirmatory screen for OHS-50 cells (AID 1347128);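 further: compound exposure lasted 48 h at 37 degrees C; nearly all actives have a fitted effect of over 55% in size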; further: potency means the concentration at half of the fitted maximal effect
Procedure, shortened: as §1

[14] = qHTS of pediatric cancer cell lines to identify multiple opportunities for drug repurposing: Confirmatory screen for SK-N-SH cells (AID 1347129);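 further: cells exposed to compound for 48 h before viability read; nearly all actives have a fitted effect of over 60% in size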; further: potency means the concentration at half of the fitted maximal effect
Procedure, shortened: as §1

[15] = qHTS of pediatric cancer cell lines to identify multiple opportunities for drug repurposing: Confirmatory screen for U-2 OS cells (AID 1347122); further: nearly all actives have a fitted effect of over 65% in size; further: potency means the concentration at half of the fitted maximal effect
Procedure, shortened: as §1

[16] = qHTS of pediatric cancer cell lines to identify multiple opportunities for drug repurposing: Confirmatory screen for RD cells (AID 1347124);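 further: cells exposed to compound for 48 h before viability readout; nearly all actives have a fitted effect of over 65% in size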; further: potency means the concentration at half of the fitted maximal effect
Procedure, shortened: as §1

[17] = test system: Zika virus NS2B-NS3 protease (unlinked complex); test: Primary screen GU Rhodamine qHTS for Zika virus inhibitors: Unlinked NS2B-NS3 protease assay (AID 1347159)
Procedure, shortened: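 Noncovalent NS2B hydrophilic domain/NS3 protease complex (25 nM final) in 10 mM Tris-HCl pH 8.0, 0.01% Tween 20, preincubated 15 min with compounds (up to 114 microM), then 1.5 microM Rhodamine110 substrate. Fluorescence change over 15 min fitted to 4-parameter Hill.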

[18] = test system: Zika virus NS2B-NS3 protease (linked construct); test: Primary screen NINDS Rhodamine qHTS for Zika virus inhibitors (AID 1347160); further: nearly all actives have a fitted effect of over 55% in size; further: potency means the concentration at half of the fitted maximal effect
Procedure, shortened: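 Purified NS2B-NS3 protease with the NS2B hydrophilic domain joined by a flexible linker (25 nM) in 10 mM Tris-HCl pH 8.0, 0.01% Tween 20, preincubated 15 min at RT with compound; Rhodamine110 peptide substrate 1.5 µM; fluorescence change over 15 min; 4-parameter Hill fit.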

[19] = test system: Zika virus NS2B-NS3 protease (unlinked); test: Optimization of GU AMC qHTS for Zika virus inhibitors: Unlinked NS2B-NS3 protease assay (AID 1347151); further: series mostly up to about 52 µM; nearly all actives have a fitted effect of over 80% in size
Procedure, shortened: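 Noncovalent complex of NS2B hydrophilic domain and NS3 protease domain, 25 nM final, in 10 mM Tris-HCl pH 8.0, 0.01% Tween 20. AMC fluorescence change over 15 min at room temperature was fitted to a 4-parameter Hill equation.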

[20] = Confirmatory screen GU Rhodamine qHTS for Zika virus inhibitors qHTS (AID 1347157); conditions: purified enzyme assay, Rhodamine110 substrate fluorescence, 15 min
Procedure, shortened: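 Enzyme 25 nM in Tris-HCl pH 8.0 + 0.01% Tween 20; compounds up to 114 microM, 15 min RT dark; + Rhod110 substrate 1.5 microM; read t0 and 15 min; delta fluorescence → % inhibition → 4-parameter Hill fit.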

Measured: Potency

Furin (Homo sapiens), sequence (P09958 whole entry, looked up): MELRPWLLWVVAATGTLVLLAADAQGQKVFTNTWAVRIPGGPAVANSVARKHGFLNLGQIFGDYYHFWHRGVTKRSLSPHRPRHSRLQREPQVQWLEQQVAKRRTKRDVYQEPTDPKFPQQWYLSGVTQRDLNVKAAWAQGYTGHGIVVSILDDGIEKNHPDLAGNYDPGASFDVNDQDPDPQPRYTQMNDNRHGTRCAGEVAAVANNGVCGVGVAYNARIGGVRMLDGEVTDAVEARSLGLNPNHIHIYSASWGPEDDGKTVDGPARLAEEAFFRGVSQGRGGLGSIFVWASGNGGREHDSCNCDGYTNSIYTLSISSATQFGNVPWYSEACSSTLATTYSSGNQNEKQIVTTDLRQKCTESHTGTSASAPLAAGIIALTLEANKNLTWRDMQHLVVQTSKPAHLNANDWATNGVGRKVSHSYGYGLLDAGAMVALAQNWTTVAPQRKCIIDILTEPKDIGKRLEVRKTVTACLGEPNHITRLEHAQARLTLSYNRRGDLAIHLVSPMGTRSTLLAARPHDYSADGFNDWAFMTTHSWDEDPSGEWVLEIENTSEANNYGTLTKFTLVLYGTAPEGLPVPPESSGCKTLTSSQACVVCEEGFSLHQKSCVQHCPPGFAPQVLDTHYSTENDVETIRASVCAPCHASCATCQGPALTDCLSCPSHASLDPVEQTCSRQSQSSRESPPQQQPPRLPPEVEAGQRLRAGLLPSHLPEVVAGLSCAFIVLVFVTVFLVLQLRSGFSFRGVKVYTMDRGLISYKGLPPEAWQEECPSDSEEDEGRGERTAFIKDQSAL

COc1ccc(S(=O)(=O)Nc2cc(-c3c(O)ccc4ccccc34)c(O)c3ccccc23)cc1
inactive: [1] | [5]
active: [2] 19.2 µM | [3] 24.1 µM | [4] 24.1 µM | [6] 8.77 µM | [7] 31.6 µM | [8] 44.7 µM

COC(=O)C=CC(=O)OC
active: [9] 23.3 µM | [10] 14.7 µM | [11] 4.14 µM
inactive: [12] | [13] | [14] | [4]

NC(=O)Nc1sc(-c2ccc(F)cc2)cc1C(N)=O
active: [15] 14.7 µM | [14] 14.8 µM
inactive: [4]

CNC(=O)c1ccc(Nc2cc(Nc3ccccc3S(=O)(=O)C(C)C)c3cc[nH]c3n2)nc1
inactive: [4]
active: [9] 5.85 µM | [16] 9.27 µM | [10] 18.5 µM | [11] 4.14 µM | [12] 5.85 µM | [13] 8.27 µM | [14] 5.9 µM

N#Cc1c(NC(=O)c2cccc3ccccc23)sc2c1CCCC2
active: [15] 0.657 µM | [12] 0.261 µM
inactive: [10] | [11] | [4]

Cc1cnc(Nc2ccc(N3CCN(C)CC3)cc2)nc1Nc1cccc(S(=O)(=O)NC(C)(C)C)c1
inactive: [4]
active: [9] 3.29 µM | [16] 7.37 µM | [10] 2.93 µM | [12] 3.69 µM | [13] 2.93 µM | [14] 2.35 µM

COc1cc(C[C@@H](CO)[C@H](CO)Cc2ccc(O)c(OC)c2)ccc1O
active: [16] 16.5 µM
inactive: [10] | [13] | [14] | [4]

COc1cc(O)c2c(c1)C1OC1C[C@H](O)[C@H](O)C(=O)C=CC[C@H](C)OC2=O (some centres undefined)
active: [9] 0.165 µM | [10] 18.5 µM | [12] 9.27 µM | [14] 4.69 µM

CCOC(=O)[C@@H](N)Cc1ccc(-c2cc(O[C@H](c3ccc(Cl)cc3-n3ccc(C)n3)C(F)(F)F)nc(N)n2)cc1
active: [9] 14.7 µM | [17] 44.7 µM
inactive: [4]

C=C1C(=CC=C2CCC[C@]3(C)[C@@H]([C@H](C)CCCC(C)(C)O)CC[C@@H]23)C[C@@H](O)C[C@@H]1O
inactive: [9] | [16] | [10] | [11] | [12] | [13] | [14]

O=C1c2c(O)cccc2[C@@H]([C@@H]2O[C@H](CO)[C@@H](O)[C@H](O)[C@H]2O)c2cc(CO)cc(O)c21
inactive: [9] | [12] | [13] | [14] | [4]

CC(N[C@H]1CCCC[C@H]1NC(=O)c1ccc(Cl)cc1)c1cccc2ccccc12 (some centres undefined)
active: [12] 26.1 µM | [13] 20.8 µM | [14] 9.35 µM
inactive: [4]

COc1ccc2c(c1OC)C(=O)OC2[C@H]1c2c(cc3c(c2OC)OCO3)CCN1C (some centres undefined)
inactive: [15] | [16] | [10] | [11] | [12] | [13] | [14] | [4]

O=C(NCc1ccccc1)[C@H](Cc1ccccc1)NC(=O)[C@@H]1O[C@@H]1C(=O)NCCc1ccc(O)cc1
inactive: [15] | [16] | [10] | [11] | [12] | [13] | [14] | [4]

c1cc(N[C@@H]2CCNC2)nc(-c2cnc3ccc(-c4cn[nH]c4)cn23)c1
active: [1] 24.1 µM
inactive: [18]

C[C@H]1COc2c(N3CCN(C)CC3)c(F)cc3c(=O)c(C(=O)O)cn1c23
active: [1] 24.1 µM

CCCCCCCCc1ccc(CCC(N)(CO)CO)cc1
inactive: [19]

CC(C)c1cc(C(C)C)c(CC(=O)NS(=O)(=O)Oc2c(C(C)C)cccc2C(C)C)c(C(C)C)c1
active: [20] 2.21 µM | [17] 3.16 µM | [18] 3.16 µM
